Inhibition data for 17 molecules are collected here from ChEMBL document CHEMBL1961873, “Compounds: GSK PKIS; Assays: Nanosyn kinase panel” (2012).

In general, inhibition refers to the relative decrease from the control value, in per cent.

This test concerns Tyrosine-protein kinase ABL1 (Homo sapiens), P00519 [E255K]. The following applies: at 0.1 µM.
Tyrosine-protein kinase ABL1 (Homo sapiens), P00519 [E255K], sequence (P00519 whole entry E255K): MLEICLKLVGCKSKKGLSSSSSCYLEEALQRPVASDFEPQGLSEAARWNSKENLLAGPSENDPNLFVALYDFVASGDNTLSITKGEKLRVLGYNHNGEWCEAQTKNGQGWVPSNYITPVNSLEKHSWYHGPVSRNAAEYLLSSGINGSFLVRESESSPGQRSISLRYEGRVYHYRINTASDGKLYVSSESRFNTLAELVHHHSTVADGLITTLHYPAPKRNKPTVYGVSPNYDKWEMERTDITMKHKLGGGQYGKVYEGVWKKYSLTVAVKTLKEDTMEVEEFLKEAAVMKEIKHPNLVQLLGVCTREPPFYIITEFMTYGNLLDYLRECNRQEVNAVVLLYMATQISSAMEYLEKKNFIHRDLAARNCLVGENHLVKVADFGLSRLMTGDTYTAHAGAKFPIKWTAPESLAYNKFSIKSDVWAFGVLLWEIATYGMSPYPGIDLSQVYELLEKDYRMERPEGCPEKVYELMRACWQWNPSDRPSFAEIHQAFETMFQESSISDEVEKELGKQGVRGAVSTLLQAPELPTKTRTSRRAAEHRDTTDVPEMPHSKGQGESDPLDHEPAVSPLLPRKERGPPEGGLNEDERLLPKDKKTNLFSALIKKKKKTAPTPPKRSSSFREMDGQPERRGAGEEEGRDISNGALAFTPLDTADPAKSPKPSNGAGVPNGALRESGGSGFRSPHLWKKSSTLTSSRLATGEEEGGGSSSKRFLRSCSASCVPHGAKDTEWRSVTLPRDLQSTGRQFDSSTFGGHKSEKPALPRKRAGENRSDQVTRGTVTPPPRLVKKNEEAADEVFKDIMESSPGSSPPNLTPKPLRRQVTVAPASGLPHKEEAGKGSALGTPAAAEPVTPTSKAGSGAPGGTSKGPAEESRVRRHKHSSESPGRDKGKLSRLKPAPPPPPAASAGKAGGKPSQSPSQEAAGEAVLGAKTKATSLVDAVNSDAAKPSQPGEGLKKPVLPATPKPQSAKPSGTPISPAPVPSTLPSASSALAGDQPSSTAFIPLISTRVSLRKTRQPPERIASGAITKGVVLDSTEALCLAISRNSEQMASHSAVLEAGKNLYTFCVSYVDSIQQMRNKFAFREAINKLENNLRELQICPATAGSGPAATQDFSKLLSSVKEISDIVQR
Turning to `c1ccc(COc2ccc(Nc3ncnc4ccc(-c5ccco5)cc34)cc2)cc1`, the inhibition is -0.69%.
On to `COc1ccc2c(-c3ccnc(Nc4cccc(OC(F)(F)F)c4)n3)cnn2n1`, for which the inhibition came to 3.39%.
As for `CN1CCC(n2cnc(-c3ccc(F)cc3)c2-c2ccnc(N)n2)CC1`, the inhibition was 3.04%.
As for `COc1ccc(-c2cc(-c3c[nH]nc3-c3ccccn3)ccn2)cc1`, the figure is 9.84%.
Take `Cc1cccc(Nc2ncc(-c3ccccc3)o2)c1`: the inhibition was -0.07%.
Turning to `COC(=O)c1sc(-n2cnc3cc(OC)c(OC)cc32)cc1OCc1ccccc1C(F)(F)F`, the inhibition was 6.91%.
The figure for `N#Cc1c(NC(=O)CN2CCOCC2)sc2c1CCCC2` is 3.47%; for `COc1ccc(-c2cc3c(N)ncnc3o2)cc1` it is 0.23%; for `N#Cc1c(NC(=O)c2ccc(F)cc2)sc2c1CCCC2` it is 0.33%.
Consider `Cc1ccc2c(-c3ccnc(Nc4ccccc4)n3)c(-c3ccc(F)cc3)nn2n1`, for which the inhibition was found to be 3.13%.
For the molecule `CNC(=O)c1cc(-c2ccc(F)cc2)cc(-c2ccc(S(=O)(=O)N3CCCC3)cc2)c1N`, the inhibition stood at 2.54%.
Take `Cc1ccc(O)cc1Nc1ccnc2cc(-c3ccccn3)ccc12`: the inhibition was found to be 93.5%.
With `CCc1nn2ncccc2c1-c1ccnc(NC2CC2)n1`, the inhibition amounted to 0.71%.
As for `CCCN1CCC(c2ccc(Nc3nc(Nc4cc(F)ccc4C(N)=O)c4cc[nH]c4n3)c(OC)c2)CC1`, the figure is 4.38%; as for `Fc1ccc(-c2nn3ccccc3c2-c2ccncc2)cc1`, 1.77%; as for `O=C(O[C@H]1CN[C@H](C#Cc2cc3ncnc(Nc4ccc(Cc5ccccc5)cc4)c3s2)C1)N1CCOCC1`, -0.19%.
As for `COc1ccc(-c2nn3ncccc3c2-c2ccnc(Nc3ccc4c(c3)OCCO4)n2)cc1`, the inhibition is -0.56%.
